In all, about 360,000 compounds went through this assay and about 11,000 (3.1%) were called active. About 2% were inconclusive and are not listed. Many of the other results were omitted from the sample, so actives are more common in it than they were. A number with no mark means an inactive call. Rule as the data show it: active = fluorescence intensity above about 16000; inconclusive = no clear call, values can overlap the other calls; inactive = below that.
Experiment: counter-screen for toxin protease inhibitors: compound fluorescence, primary screen, artefact control for toxin protease inhibitor project, biochemical, multiplex microsphere, HTS (AID 624483)
Settings: compound autofluorescence counterscreen, microsphere flow cytometry; active compounds read high

| SMILES | fluorescence intensity |
| --- | --- |
| Cc1ccc(N(CC(=O)Nc2cccc(N(C)S(C)(=O)=O)c2)S(C)(=O)=O)cc1 | 24500 (active) |
| COC(=O)c1cccc(NC(=O)CSc2nc(C)cc(=O)[nH]2)c1 | 19300 (active) |
| CCN(CC)C(=O)CSc1nc2ccccc2o1 | 2780 |
| COc1ccc(C)cc1S(=O)(=O)N(CC(=O)Nc1cccc([N+](=O)[O-])c1)c1ccc(C)cc1 | 2390 |
| COc1cc2ccccc2cc1C(=O)Nc1ccc(S(=O)(=O)Nc2cc(C)on2)cc1 | 18400 (active) |
| O=C(c1ccc(Cl)cc1)c1ccc(OCC(O)CN2CCCCC2)cc1 (stereo not drawn) | 4210 |
| COC(=O)c1ccccc1Sc1c(/C=N/OCc2ccc(Cl)cc2)c(C(F)(F)F)nn1C | 2910 |
| CC(=O)Nc1cc(-c2cccc(CO)c2)cn2c(-c3cccc(C(F)(F)F)c3)cnc12 | 3820 |
| Cc1ccc(NC(=O)C2CCN(S(=O)(=O)c3ccc4c(c3)NC(=O)CO4)CC2)cc1C | 6240 |
| O=C(NCCCN1CCOCC1)c1ccc([N+](=O)[O-])cc1[N+](=O)[O-] | 4500 |
| Cc1ccccc1-c1nc(NC(C)C)nc2cc(-c3ccccc3)sc12 | 2960 |
| Cc1nc(SCC(=O)N2CCc3ccccc3C2)c2c(C)c(C)sc2n1 | 5870 |
| CCOc1ccc2nc(Cl)c(C3CC(c4ccccc4)=NN3C(=O)c3cccs3)cc2c1 (stereo not drawn) | 2410 |
| CC(=O)c1c(C)n([O-])c2ccccc2[n+]1=O | 23100 (active) |
| CCN(CC)CCCNC(=O)c1cc(-c2cccc(Cl)c2)on1 | 22000 (active) |
| Nc1nc(SCc2cccc(Br)c2)n[nH]1 | 3680 |
| COc1ccc(S(=O)(=O)Nc2cccnc2)c(Cl)c1Cl | 3840 |
| COc1ccc(/C=C/C(=O)c2c(O)cc(OC)cc2OC)cc1 | 5700 |
| O=C(c1cc(-c2ccc(Cl)cc2)on1)N1CCN(c2ccccc2)CC1 | 4120 |
| COc1ccc(C)cc1NC(=O)c1ccc(-c2ccc(C(C)=O)cc2)o1 | 3980 |
| Cc1cc(Br)ccc1SCC(=O)OCC(=O)NCc1ccc2c(c1)OCO2 | 2190 |
| CCc1cc2cc(OC)ccc2nc1SCC(=O)Nc1cc(OC)c(OC)cc1C(=O)O | 4520 |
| CCC(=O)N(CCc1ccccc1)Cc1cc2cc(C)ccc2[nH]c1=O | 3090 |
| CC1(C)CC(CCC(=O)Nc2ccccc2Cl)C(=O)O1 (stereo not drawn) | 23100 (active) |

| SMILES | fluorescence intensity |
| --- | --- |
| CN(CC(=O)NC1CCN(Cc2ccccc2)CC1)S(=O)(=O)c1ccc(Cl)s1 | 4220 |
| CC(=O)c1ccc(Nc2nc(C(N)c3ccccc3)cs2)cc1 (stereo not drawn) | 3990 |
| CCc1nc2ccc(C(=O)Nc3cccc(OC)c3)cn2c1N(CCC(C)C)CCN(C)C | 3940 |
| O=C(Nc1ccc(Cl)cn1)c1cnn2cccnc12 | 4840 |
| Cc1cccc(-c2cnc(C(O)c3ccc4ccccc4c3)[nH]2)c1 (stereo not drawn) | 3610 |
| C[C@@H]1NC(=O)[C@@]2(C)[C@@H](c3ccccc3)[C@H]3COc4ccccc4[C@@H]3N2C1=O | 3420 |
| CCCNC(=O)c1cc2c(c(-c3cccc(-c4ccc(C#N)cc4)c3)n1)[C@@H](CCO)N(C(=O)CC)C2 | 4490 |
| COc1ccc(N2CCN(CCNC(=O)c3nnc(Cc4c(F)cccc4Cl)o3)CC2)cc1 | 24000 (active) |
| Cc1cccc(N2CCN(C(=O)/C=C/c3ccco3)CC2)c1C | 2640 |
| CC1(C(=O)NCc2cccc3ccccc23)CCN1Cc1ccc(-c2ccccc2)o1 (stereo not drawn) | 3560 |
| COc1cccc(CSc2nc3nc(C)cc(C)n3n2)c1 | 3360 |
| COc1ccc(C2=NOC3(CC(=O)N(c4ccc(Cl)cc4)C3=O)C2)c(OC)c1 (stereo not drawn) | 20500 (active) |
| CC(=O)Nc1ccc(S(=O)(=O)N2CCN(CCCOc3cc(C)ccc3C)CC2)cc1 | 11400 |
| Cc1cc(C)n2c(Nc3c(C)cccc3C)c(CCc3ccccc3)nc2n1 | 5430 |
| CC(=O)Nc1nc(C)c(Cc2ccccc2)c(=O)[nH]1 | 2420 |
| COc1ccccc1-n1cnc2cc(NS(=O)(=O)c3ccccc3)ccc21 | 3550 |
| O=C(Nc1c(Br)cc2c(c1Br)Cc1ccccc1-2)C(F)(F)F | 3730 |
| Cc1ccccc1N1CC(c2nc3ccccc3[nH]2)CC1=O (stereo not drawn) | 20000 (active) |
| CCCS(=O)(=O)NC(=O)C1(C)CCN(C(=O)c2sccc2C)C1 (stereo not drawn) | 3570 |
| N[C@@H](Cc1c[nH]c2ccccc12)c1nnc(SCc2c(F)cccc2Cl)o1 | 22800 (active) |
| Cc1ccc(S(=O)(=O)N2CCCCC2)cc1NC(=O)CCNC(=O)c1ccccc1Cl | 3400 |
| CC(=O)C1=C(O)C(=O)N(c2ccc(S(N)(=O)=O)cc2)C1c1ccccc1F (stereo not drawn) | 2660 |
| CCOc1ccc(CN(Cc2ccco2)S(=O)(=O)c2ccc(-n3cnnn3)c(OC)c2)cc1 | 11600 |
| C=CCN1C(=O)C2(C(C(=O)OCC)=C(N)Oc3c2c(=O)oc2ccccc32)c2ccccc21 (stereo not drawn) | 4120 |
